The panel holds about 79,000 compounds, 15% with a hit somewhere; the sample as a whole holds those more often. Calls of active or inactive are those of the source. Rule as the data show it: active = growth inhibition above about 70%; inactive = the rest.
assay: NCI Yeast Anticancer Drug Screen. Data for the bub3 strain (AID 167); details: S. cerevisiae bub3 mutant strain, at 50.0 µM, stronger effect = higher value
Description: Growth inhibition of yeast strains with defined genetic alterations is measured as a screen for potential anti-cancer activity. Selected strains with alterations in DNA damage repair or cell cycle control were exposed to compounds and growth inhibition was measured relative to vehicle treated controls. The strain used in this assay is bub3

Compound	growth inhibition
CSc1nc(Br)nc2ncn(C3CC(Oc4ccc(C)cc4)C(COc4ccc(C)cc4)O3)c12 (stereo not given)	-3.15% (inactive)
N#CC(=S)Nc1ccc(F)cc1	10.9% (inactive)
Cc1ccc(NC2=N/C(=C/c3ccccc3)C(Cl)=N2)cc1	14.3% (inactive)
CC1CC(C(=O)OC2OC(COC3OC(CO)C(OC4OC(C)C(O)C(O)C4O)C(O)C3O)C(O)C(O)C2O)C2CCC3(C)C(=CCC4(C)C3CCC3C(C)(CO)C(O)C(O)CC34C)C2C1C (stereo not given)	77.8% (active)
OCc1ccccc1OC1OC(CO)C(O)C(O)C1O (stereo not given)	21.6% (inactive)
C1CCCCNCCC1	-26.7% (inactive)
NNc1[nH]c(=S)[nH]c1C(N)=O	-22.1% (inactive)
CC1C2(C)OC(=N)C(C#N)(C(c3cccc([N+](=O)[O-])c3)O2)C1(C#N)C#N (stereo not given)	-10.4% (inactive)
O=C1c2cccnc2-c2nccc3ccnc1c23	57.5% (inactive)
CC/C(Cl)=N\OC(=O)Nc1ccc(OC)cc1	1.15% (inactive)
CO/C(N)=C(\C#N)N=Cc1ccc2ccccc2c1	16.7% (inactive)
C=C1CC2(C)CCC(OC(=O)C3(C)OC3C)C(C)(OC(C)=O)C2CC1=C(C)C (stereo not given)	-4.85% (inactive)
COc1cc(Oc2c(C)c(Cl)c(OC)c(Cl)c2OC)c2c(c1Cl)COC2=O	-5.75% (inactive)
CNc1nc2c(C)ccc3[nH]c(N(C)C)nc3c-2n1	4.65% (inactive)
OCc1ccccn1	-3.95% (inactive)
O=c1c2ccccc2nc(-c2ccccc2)n1/N=C/c1ccccc1[N+](=O)[O-]	18.4% (inactive)
COC(=O)C(=O)C(C(=O)C(=O)Nc1ccccc1OC)c1nc2ccc([N+](=O)[O-])cc2[nH]c1=O (stereo not given)	36.1% (inactive)
Cn1c2c(c3ccccc3c1=O)C(=O)c1ccccc1-2	7.7% (inactive)
COC(=O)C1CCC(=O)N1CN(C(C)=O)c1cccc(O)c1 (stereo not given)	-15.7% (inactive)
COc1cc2c(c3c1c(=O)c1ccccc1n3C)C=C([N+](=O)[O-])C(C)(C)O2	-39.5% (inactive)

Compound	growth inhibition
COc1cc2c3cc1Oc1c(OC)c(OC)cc4c1C(Cc1ccc(O)c(c1)-c1cc(ccc1OC)CC3N(C)CC2)N(C)CC4 (stereo not given)	8.85% (inactive)
CCCCCCCCCC(O)CC(=O)c1c(O)cccc1O (stereo not given)	82.1% (active)
CN1C2CCC1CC(OC(=O)C(O)c1ccccc1)C2 (stereo not given)	-35.8% (inactive)
CC1CC2(OC2C)C(=O)OC2CCN(C)C/C=C(/COC(=O)C1(C)O)C2=O (stereo not given)	-10.8% (inactive)
CCO/C=N\C1=C(C#N)SC2=N/C(=C\c3ccc(OC)cc3)C(=O)N21	-2.1% (inactive)
O=C1NC(N/N=C\c2ccccc2)=N/C1=C/c1ccccc1	-0.3% (inactive)
Cc1ccc(/C=N/Nc2nc3ccccc3s2)s1	-12.1% (inactive)
CC(C)C1OC(N)=C(C#N)C1(C#N)C#N (stereo not given)	-19% (inactive)
CCCCC1C(=O)N(c2ccc(S(=O)(=O)Nc3ccccn3)cc2)N(c2ccc(O)c(C(=O)O)c2)C1=O (stereo not given)	34.6% (inactive)
COc1cc2c(cc1-c1coc3cc(O)ccc3c1=O)OCO2	-14.3% (inactive)
N#CC1(C#N)C2CCCCC23OC(=N)C1(C#N)C(c1ccccc1)O3 (stereo not given)	-29.9% (inactive)
O=C1NC(N/N=C\c2ccccc2)=N/C1=C/c1ccc(Cl)cc1	16.7% (inactive)
Clc1c(Cl)c(Cl)c2nn(C3CCCO3)nc2c1Cl (stereo not given)	12.1% (inactive)
CCn1c2c(c3ccccc3c1=O)C(=O)c1ccccc1-2	-3.85% (inactive)
O[C@H]1[C@H](O)[C@@H](Cn2nnc(-c3ccccc3)c2-c2ccccc2)OCO[C@@H]1Cn1nnc(-c2ccccc2)c1-c1ccccc1	28.8% (inactive)
C=C1C(=O)O[C@@H]2C[C@@]3(C)CC(=O)C=C(C)[C@@H]3C[C@H]12	15.8% (inactive)
COc1c2c(c3c(c1OC)c(=O)c1ccccc1n3C)OCO2	8.8% (inactive)
CCN(CC)C(=O)c1cccnc1	-20.4% (inactive)
O=C(/C=C(\[O-])c1ccccc1)CCCCCCC(=O)/C=C(\[O-])c1ccccc1.O=C(/C=C(\[O-])c1ccccc1)CCCCCCC(=O)/C=C(\[O-])c1ccccc1.O=C(/C=C(\[O-])c1ccccc1)CCCCCCC(=O)/C=C(\[O-])c1ccccc1.[Y+3].[Y+3]	15.4% (inactive)
C=C(C)C(=O)OC1CC2(C)OC(=CC2=O)C(C)CC2OC(=O)C(=C)C12 (stereo not given)	33.5% (inactive)
